Here are results for 40 compounds from PubChem BioAssay (NCI).

Compounds without any hit were thinned out: in the full panel of roughly 83,000, 20% have a hit.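 Single-concentration screen, 48 h exposure, 96-well plates. Endpoint: percent growth. Below 10 = active.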 Values without a mark were called inactive. Activity calls are given as the source filed them.

This test concerns HL-60(TB) leukemia. Description: NCI-60 one-dose screen, 48 h (100 = growth as untreated, 0 = no growth, -100 = all killed). To be noted: 10 µM unless noted.
Regarding `CCCCCn1c(C)cc(/C=C\c2ccc3cc(C)ccc3[n+]2C)c1C`, the growth is -6.41% (active).

For the compound `CCCCCCC(C)N(CC(C)(C)O)C(=O)c1ccc([N+](=O)[O-])cc1` (stereo not given), the growth is 95.7%.

As for `CCOC(=O)C1=C(C)NC(=O)NC1c1c(Cl)n(-c2ccccc2)c2ccccc12` (stereo not given), the growth is 73.4%.

With `O=c1cc(SCc2ccccc2)nc[nH]1`, the growth was 82.3%.

For `O=C(N/N=C/c1ccc(Cl)cc1Cl)c1ccc2nc(-c3ccc(Cl)cc3)[nH]c2c1`, the growth is 5.77% (active).

For the compound `Cc1nc2c(c(N3CCCc4ccccc43)n1)CCC2`, the growth is -42.3% (active).

Take `Nc1ccc(C(=O)CSc2nc3ccccc3[nH]2)cc1`: the growth is 95.3%.

For the compound `Cn1cc(-c2csc(-c3cn(CCN)c4ccc(Br)cc34)n2)c2cccnc21`, the growth is 41%.

On to `COc1ccc(-c2csc(-c3cc(Cl)cc(Cl)c3Cl)n2)cc1`, for which the growth is 93.6%.

With `COc1ccc(C(=O)c2sc3nc(-c4ccccc4OC)ccc3c2N)cc1OC`, the growth was 13.9%.

In the case of `Cn1cc(-c2nonc2-c2c[nH]c3ccccc23)c2ccccc21`, the growth is 1.04% (active).

As to `CC(C)(C)CC(C)(C)c1ccc(OCCSC(=N)N)cc1`, the growth is 22.2%.

Regarding `Cc1nn(-c2ccc(Cl)cc2)c(=O)n1CCN1CCOCC1`, the growth is 105%.

For `C=C(C)C1CC(O)C2(C)CCCC3C2C1CC(C)C3(C)CC/C(C)=C/C(O)C1CCC(=O)c2c(OC)cc(OC)cc21` (stereo not given), the growth is 22.4%.

With `COc1ccccc1N1CCN(CCCOc2ccc(OCCCN3CCN(c4ccccc4OC)CC3)c(C(=O)c3cc(OC)c(OC)c(OC)c3)c2)CC1`, the growth is 101%.

For the compound `C/C(Cc1ccc(Cl)cc1)=C(\c1ccc(OCCN2CCCCCC2)cc1)c1ccc(OC(=O)c2ccccc2)cc1`, the growth was 23.1%.

For `CCc1ccc(Oc2c(-c3ccc(OCc4ccc(Cl)cc4)cc3O)nn(C)c2C(F)(F)F)cc1`, the growth was -36.9% (active).

Consider `COc1ccc(Cn2c(C(N)=O)cc3c2-c2nc(N)ncc2CCC3)cc1`, for which the growth is 121%.

With `CCc1ccc(-c2nnc(COc3ccc(-c4nc5cc(Cl)c(Cl)cc5[nH]4)cc3OC)o2)cc1`, the growth is 105%.

With `COc1cc(C2C3CC4CCCC[C@H]4N3[C@@]3(C(=O)Nc4cc(Cl)ccc43)C2C(=O)c2nc3ccccc3[nH]2)cc(OC)c1OC` (stereo not given in full), the growth was 21.8%.

With `Cc1ccc(-c2c3c(N)c4c(nc3nc3c2c(C)nn3-c2ccccc2)CCCC4)cc1`, the growth is 98.5%.

For the compound `COc1ccc2c3c(ccc2c1)C(=O)/C(=C\O)CC3`, the growth is 75.1%.

Regarding `CCCCCCc1nc2nc(Cl)c(Cl)nc2[nH]1`, the growth was 39.6%.

`COc1cc(/C=C\C(C)=N\Nc2ccccc2)ccc1O`: the growth was 3.74% (active).

Regarding `CC1Cc2cc(F)ccc2-n2cccc21` (stereo not given), the growth is 111%.

Turning to `CN1C(=O)/C(=C2\SC(=Nc3ccccc3)N(Nc3ccccc3)C2=O)c2ccccc21`, the growth was 108%.

For the compound `COC(=O)c1[nH]c(=O)c(C#N)c(C(=O)OC)c1C(=O)c1ccccc1`, the growth was 94.8%.

For `N#Cc1c(NC(=O)c2cccs2)[n+]([O-])c2ccc(Cl)cc2[n+]1[O-]`, the growth was 122%.

On to `COc1ccc(N2CCN(CC(=O)N3CCN(c4nnc(-c5ccccc5)c(-c5ccccc5)n4)CC3)CC2)cc1`, for which the growth is -36.3% (active).

As for `CN1CCN(Cc2ccc(C(=O)Nc3cncc(C#Cc4cnc5cccnn45)c3)cc2C(F)(F)F)CC1`, the growth was 1.37% (active).

In the case of `CN(C)CCN1C(=O)c2c(c3c4ccccc4n4c3c3c2c2ccccc2n3C2CC(O)C(O)C4(C)O2)C1=O` (stereo not given), the growth is 32.5%.

With `COc1ccc(/C=C2\COc3ccc(O)cc3C2=O)cc1OC`, the growth was 3.81% (active).

Turning to `O=C(Nc1ccc2ncnc(Nc3ccc(Oc4cccc(F)c4)c(Cl)c3)c2c1)c1ccc(CN2CCOCC2)cc1`, the growth is -11.3% (active).

As for `O=C1N(c2ccccc2)C(=S)N[C@]12[C@H](c1ccccc1)C1CCCN1[C@]21C(=O)NC2C=CC(Cl)=C[C@H]21` (stereo not given in full), the growth is 81.5%.

Consider `O=C(Nc1cccc(-n2ccc3c(NC(=O)c4ccccc4)nccc32)c1)Nc1cc(C(F)(F)F)cc(C(F)(F)F)c1`, for which the growth is -17.6% (active).

As for `O=S(=O)(Nc1ccccn1)c1ccc(N=Nc2ccc(O)c3ncccc23)cc1`, the growth is -30.6% (active).

`CC(=O)NC(CCc1ccc(Cl)c(Cl)c1)c1cccc(O)c(=O)c1` (stereo not given): the growth is -16.5% (active).

As to `CCNC(=O)c1[nH]cc(-c2ccc(OC)cc2)c1-c1cc(OC)c(OC)c(OC)c1`, the growth is 5.15% (active).

`CCCCCCCCCN1C(=O)/C(=c2\sc3n(c2=O)C2C(NN=3)N(CC)C(=O)N2CC)c2ccccc21` (stereo not given): the growth is 84.1%.

For `Cc1ccc(C=C2C(=O)NC(=O)NC2=O)cc1`, the growth was 101%.
